# Source: the supplement of paper PMC10849652
# About 7,900 targets were measured; listed, in parts, are those with a hit and a random draw of the rest. About 0.6% of all pairs of compound and target were hits.
# Compound: CC1=CC=C(C=C1)SC2=C3C=C(SC3=CN=C2)C(=O)N
# Test: log2 fold change, soluble protein after heating vs DMSO (PISA); higher = thermal stabilisation; K562 cells, 10 uM, 30 min; active = over 0.2 and 3.5 SD of the protein, either way, in both replicates (recomputed)
# In short: (§1)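 K562 cells at 2×10^6 cells/mL were treated for 30 min with 10 μM compound, and aliquots were heated for 3 min over 48°C-58°C before pooling. Extraction used PBS with 0.5% NP-40 at 4°C, and soluble protein was the supernatant after 21,000xg for 90 min, measured by TMTpro 16plex LC-MS/MS with channel sums equalised. Thermal stability values, relative to control samples and from duplicates, are log2 fold changes.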
# Sequence of UniProt Q9UL54 (Q9UL54 whole entry, looked up): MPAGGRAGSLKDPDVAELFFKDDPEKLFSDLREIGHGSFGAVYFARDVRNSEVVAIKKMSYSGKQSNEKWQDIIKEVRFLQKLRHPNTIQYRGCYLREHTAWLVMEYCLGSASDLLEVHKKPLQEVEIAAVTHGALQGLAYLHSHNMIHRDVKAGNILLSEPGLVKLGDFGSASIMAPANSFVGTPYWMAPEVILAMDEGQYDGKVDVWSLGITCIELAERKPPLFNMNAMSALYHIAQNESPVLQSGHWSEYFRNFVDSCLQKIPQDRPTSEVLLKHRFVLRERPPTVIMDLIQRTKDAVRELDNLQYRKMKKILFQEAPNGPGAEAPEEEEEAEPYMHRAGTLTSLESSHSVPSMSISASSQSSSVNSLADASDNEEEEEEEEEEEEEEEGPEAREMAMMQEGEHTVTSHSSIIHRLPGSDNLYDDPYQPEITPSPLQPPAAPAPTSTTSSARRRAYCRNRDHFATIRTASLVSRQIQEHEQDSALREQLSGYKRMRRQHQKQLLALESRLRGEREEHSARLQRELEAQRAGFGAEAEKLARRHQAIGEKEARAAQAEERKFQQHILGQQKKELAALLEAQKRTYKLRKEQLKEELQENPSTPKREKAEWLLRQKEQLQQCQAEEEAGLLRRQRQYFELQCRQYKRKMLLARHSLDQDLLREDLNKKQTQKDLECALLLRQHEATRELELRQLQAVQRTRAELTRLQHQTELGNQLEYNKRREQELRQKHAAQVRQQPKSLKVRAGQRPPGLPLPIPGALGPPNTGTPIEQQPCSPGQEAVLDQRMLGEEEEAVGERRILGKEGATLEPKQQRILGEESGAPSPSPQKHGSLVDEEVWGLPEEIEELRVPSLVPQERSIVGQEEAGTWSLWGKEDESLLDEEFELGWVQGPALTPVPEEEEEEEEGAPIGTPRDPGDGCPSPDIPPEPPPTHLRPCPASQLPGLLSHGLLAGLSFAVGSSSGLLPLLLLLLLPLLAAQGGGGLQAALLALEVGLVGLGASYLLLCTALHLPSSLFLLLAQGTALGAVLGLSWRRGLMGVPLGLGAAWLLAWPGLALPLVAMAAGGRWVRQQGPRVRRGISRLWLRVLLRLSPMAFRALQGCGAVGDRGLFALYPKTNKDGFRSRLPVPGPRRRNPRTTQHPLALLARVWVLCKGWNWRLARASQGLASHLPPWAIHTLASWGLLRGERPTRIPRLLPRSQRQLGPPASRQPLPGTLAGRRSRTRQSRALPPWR
# Sequence of UniProt Q9NXE4 (Q9NXE4 whole entry, looked up): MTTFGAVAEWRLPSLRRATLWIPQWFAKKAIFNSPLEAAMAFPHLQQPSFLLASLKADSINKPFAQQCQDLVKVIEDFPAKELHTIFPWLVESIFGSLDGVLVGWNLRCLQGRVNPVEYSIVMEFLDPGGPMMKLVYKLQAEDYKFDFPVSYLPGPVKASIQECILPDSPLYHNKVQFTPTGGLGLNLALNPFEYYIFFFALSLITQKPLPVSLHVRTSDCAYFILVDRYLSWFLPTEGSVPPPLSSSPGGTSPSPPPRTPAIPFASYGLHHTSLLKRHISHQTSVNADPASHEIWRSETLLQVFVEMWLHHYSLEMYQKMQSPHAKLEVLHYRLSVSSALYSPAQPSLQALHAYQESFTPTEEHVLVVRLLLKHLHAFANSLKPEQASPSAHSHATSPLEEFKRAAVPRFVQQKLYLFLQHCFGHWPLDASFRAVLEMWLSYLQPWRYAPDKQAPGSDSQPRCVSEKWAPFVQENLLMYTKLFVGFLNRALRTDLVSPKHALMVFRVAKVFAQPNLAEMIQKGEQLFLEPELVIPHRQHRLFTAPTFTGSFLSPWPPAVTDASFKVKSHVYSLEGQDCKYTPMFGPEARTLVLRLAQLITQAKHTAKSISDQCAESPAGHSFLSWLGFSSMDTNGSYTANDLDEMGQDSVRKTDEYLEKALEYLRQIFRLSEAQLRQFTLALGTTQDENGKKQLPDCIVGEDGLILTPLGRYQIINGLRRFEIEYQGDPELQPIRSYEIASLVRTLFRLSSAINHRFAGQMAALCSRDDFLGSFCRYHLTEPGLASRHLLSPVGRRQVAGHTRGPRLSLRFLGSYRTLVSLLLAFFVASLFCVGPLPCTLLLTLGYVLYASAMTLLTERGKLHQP
# Sequence of UniProt O60749 (O60749 whole entry, looked up): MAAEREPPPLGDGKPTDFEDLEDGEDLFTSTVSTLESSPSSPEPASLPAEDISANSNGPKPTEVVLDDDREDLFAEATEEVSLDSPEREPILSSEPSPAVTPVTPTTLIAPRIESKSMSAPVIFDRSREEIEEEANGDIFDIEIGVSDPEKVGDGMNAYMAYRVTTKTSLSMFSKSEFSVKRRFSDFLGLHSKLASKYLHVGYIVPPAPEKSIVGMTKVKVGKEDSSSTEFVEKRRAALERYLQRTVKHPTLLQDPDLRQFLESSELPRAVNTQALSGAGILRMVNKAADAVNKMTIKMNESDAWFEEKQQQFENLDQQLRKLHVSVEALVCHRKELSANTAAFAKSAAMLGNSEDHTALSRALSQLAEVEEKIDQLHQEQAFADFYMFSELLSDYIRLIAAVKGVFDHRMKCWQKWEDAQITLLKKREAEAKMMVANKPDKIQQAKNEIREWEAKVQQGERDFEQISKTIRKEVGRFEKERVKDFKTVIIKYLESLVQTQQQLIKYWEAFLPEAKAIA
# Sequence of UniProt Q13428 (Q13428 whole entry, looked up): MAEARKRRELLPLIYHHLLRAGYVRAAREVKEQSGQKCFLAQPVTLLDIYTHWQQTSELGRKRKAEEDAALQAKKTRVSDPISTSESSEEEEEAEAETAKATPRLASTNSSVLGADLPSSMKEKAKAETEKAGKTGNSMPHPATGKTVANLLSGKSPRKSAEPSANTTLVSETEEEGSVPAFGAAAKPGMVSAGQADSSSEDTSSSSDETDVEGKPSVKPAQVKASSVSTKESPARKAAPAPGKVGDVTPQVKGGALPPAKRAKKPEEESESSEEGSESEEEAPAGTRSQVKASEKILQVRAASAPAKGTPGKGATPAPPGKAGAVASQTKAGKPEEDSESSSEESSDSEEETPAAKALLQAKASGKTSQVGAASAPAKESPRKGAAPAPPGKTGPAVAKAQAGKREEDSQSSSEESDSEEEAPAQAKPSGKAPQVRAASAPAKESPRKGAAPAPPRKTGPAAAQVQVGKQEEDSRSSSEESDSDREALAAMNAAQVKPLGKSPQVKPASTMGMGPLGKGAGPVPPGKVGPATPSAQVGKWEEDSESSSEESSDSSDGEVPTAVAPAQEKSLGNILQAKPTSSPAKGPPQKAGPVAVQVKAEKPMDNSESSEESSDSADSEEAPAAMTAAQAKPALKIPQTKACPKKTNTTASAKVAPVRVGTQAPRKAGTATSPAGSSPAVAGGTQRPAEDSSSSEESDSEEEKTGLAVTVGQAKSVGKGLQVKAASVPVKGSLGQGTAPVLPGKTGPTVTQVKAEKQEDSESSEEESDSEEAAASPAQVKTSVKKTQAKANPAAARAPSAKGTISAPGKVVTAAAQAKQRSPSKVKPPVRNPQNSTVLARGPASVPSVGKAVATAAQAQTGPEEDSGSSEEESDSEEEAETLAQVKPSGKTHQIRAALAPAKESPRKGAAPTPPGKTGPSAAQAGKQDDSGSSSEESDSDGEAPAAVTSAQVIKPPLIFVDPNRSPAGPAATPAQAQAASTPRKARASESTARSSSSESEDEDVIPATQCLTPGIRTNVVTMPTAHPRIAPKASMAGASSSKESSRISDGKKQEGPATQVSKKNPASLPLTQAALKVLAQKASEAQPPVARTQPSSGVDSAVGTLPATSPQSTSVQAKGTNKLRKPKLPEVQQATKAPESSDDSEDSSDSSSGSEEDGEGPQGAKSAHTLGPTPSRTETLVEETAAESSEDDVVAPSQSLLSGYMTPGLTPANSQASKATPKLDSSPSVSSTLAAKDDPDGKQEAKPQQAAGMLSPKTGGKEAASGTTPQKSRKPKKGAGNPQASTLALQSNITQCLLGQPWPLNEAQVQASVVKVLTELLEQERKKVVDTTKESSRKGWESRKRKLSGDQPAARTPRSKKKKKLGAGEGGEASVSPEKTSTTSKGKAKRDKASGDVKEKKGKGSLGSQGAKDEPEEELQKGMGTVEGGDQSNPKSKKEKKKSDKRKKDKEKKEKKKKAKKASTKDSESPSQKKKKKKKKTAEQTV
# Sequence of UniProt Q969S0 (Q969S0 whole entry, looked up): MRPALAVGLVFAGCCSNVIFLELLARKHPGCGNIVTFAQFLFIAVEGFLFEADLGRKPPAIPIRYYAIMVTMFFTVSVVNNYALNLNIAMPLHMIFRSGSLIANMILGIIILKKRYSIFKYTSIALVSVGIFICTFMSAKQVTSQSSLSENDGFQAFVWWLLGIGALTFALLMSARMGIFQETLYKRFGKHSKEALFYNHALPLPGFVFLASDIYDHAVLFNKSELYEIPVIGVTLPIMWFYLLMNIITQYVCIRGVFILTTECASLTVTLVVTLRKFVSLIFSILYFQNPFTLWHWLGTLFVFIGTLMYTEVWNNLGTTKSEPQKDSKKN
# Sequence of UniProt Q6J4K2 (Q6J4K2 whole entry, looked up): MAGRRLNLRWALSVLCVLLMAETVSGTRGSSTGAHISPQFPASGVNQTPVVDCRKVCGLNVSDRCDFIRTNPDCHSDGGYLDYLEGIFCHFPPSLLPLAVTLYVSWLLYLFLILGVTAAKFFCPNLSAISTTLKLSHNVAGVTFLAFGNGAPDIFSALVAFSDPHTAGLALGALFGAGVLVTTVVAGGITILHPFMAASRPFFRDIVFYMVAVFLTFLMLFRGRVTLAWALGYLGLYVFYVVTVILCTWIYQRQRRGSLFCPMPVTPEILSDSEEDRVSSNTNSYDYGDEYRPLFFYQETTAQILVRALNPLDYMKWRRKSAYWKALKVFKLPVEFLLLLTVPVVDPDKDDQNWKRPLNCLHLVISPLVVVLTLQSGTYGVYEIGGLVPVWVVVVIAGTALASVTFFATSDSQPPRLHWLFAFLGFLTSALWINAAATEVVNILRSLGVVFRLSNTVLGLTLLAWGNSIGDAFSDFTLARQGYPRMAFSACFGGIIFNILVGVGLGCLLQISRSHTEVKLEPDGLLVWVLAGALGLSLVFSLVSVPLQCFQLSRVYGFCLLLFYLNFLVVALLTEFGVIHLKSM
row,Target,log2 fold change
1,TAOK2 (UniProt Q9UL54),0.062 (inactive)
2,SMPD4 isoform 2 (UniProt Q9NXE4),0.162 (inactive)
3,SLC8B1 (UniProt Q6J4K2),-0.28 (inactive)
4,SYK (UniProt P43405),-0.025 (inactive)
5,TEX30 (UniProt Q5JUR7),0.047 (inactive)
6,TATDN2 (UniProt Q93075),0.048 (inactive)
7,SNX2 isoform 2 (UniProt O60749),-0.003 (inactive)
8,SNRK (UniProt Q9NRH2),0.066 (inactive)
9,SRSF6 (UniProt Q13247),-0.16 (inactive)
10,TM7SF2 (UniProt O76062),-0.045 (inactive)
11,TAF6L (UniProt Q9Y6J9),-0.055 (inactive)
12,TBP (UniProt P20226),-0.056 (inactive)
13,STK11IP (UniProt Q8N1F8),0.038 (inactive)
14,SLC9A6 isoform 3 (UniProt Q92581),-0.152 (inactive)

# Compound: CC1=NC(=CC=C1)C2=C(N=C(N2)C(C)(C)C)C3=CC4=NC=CN=C4C=C3
# Test: as above
# In short: as §1
row,Target,log2 fold change
1,TAOK2 (UniProt Q9UL54),0.08 (inactive)
2,SMPD4 isoform 2 (UniProt Q9NXE4),-0.023 (inactive)
3,SLC8B1 (UniProt Q6J4K2),-0.022 (inactive)
4,SMDT1 (UniProt Q9H4I9),0.033 (inactive)
5,SYK (UniProt P43405),-0.386 (inactive)
6,SLC35B1 isoform 2 (UniProt P78383),0.054 (inactive)
7,SLC44A2 isoform 2 (UniProt Q8IWA5),-0.024 (inactive)
8,TEX30 (UniProt Q5JUR7),-0.062 (inactive)
9,SP2 (UniProt Q02086),-0.122 (inactive)
10,TCOF1 isoform 6 (UniProt Q13428),-0.105 (inactive)
11,SMARCB1 (UniProt Q12824),0.101 (inactive)
12,SLC35B4 (UniProt Q969S0),-0.064 (inactive)
13,STK17B (UniProt O94768),0.031 (inactive)
14,SYNE1 (UniProt Q8NF91),-0.17 (inactive)
15,SPIRE1 (UniProt Q08AE8),-0.025 (inactive)
16,TATDN2 (UniProt Q93075),-0.07 (inactive)
17,SNX2 isoform 2 (UniProt O60749),-0.039 (inactive)
18,SNRK (UniProt Q9NRH2),0.225 (inactive)
19,SPIN4 (UniProt Q56A73),-0.601 (inactive)
20,SREBF1 isoform 4 (UniProt P36956),0.035 (inactive)
21,STK38L (UniProt Q9Y2H1),0.056 (inactive)
22,SRSF6 (UniProt Q13247),0.126 (inactive)
23,SPAG9 isoform 4 (UniProt O60271),-0.038 (inactive)
24,TBP (UniProt P20226),-0.071 (inactive)
25,STK11IP (UniProt Q8N1F8),-0.071 (inactive)
26,THAP9 (UniProt Q9H5L6),-0.065 (inactive)

# Compound: CCCCN(Cc1ccc(C(=O)NO)cc1)C(=O)Nc1ccccc1 [Nexturastat A]
# Test: as above
# In short: as §1
row,Target,log2 fold change
1,TAOK2 (UniProt Q9UL54),0.487 (active)
2,SMDT1 (UniProt Q9H4I9),-0.015 (inactive)
3,SYK (UniProt P43405),0.901 (active)
4,SLC35B1 isoform 2 (UniProt P78383),0.072 (inactive)
5,SLC44A2 isoform 2 (UniProt Q8IWA5),0.05 (inactive)
6,TEX30 (UniProt Q5JUR7),0.009 (inactive)
7,SLC35B4 (UniProt Q969S0),-0.061 (inactive)
8,SYNE1 (UniProt Q8NF91),0.612 (active)
9,SPIRE1 (UniProt Q08AE8),0.31 (inactive)
10,TATDN2 (UniProt Q93075),0.092 (inactive)
11,TBC1D2 (UniProt Q9BYX2),0.618 (active)
12,TCOF1 isoform 3 (UniProt Q13428),-0.429 (inactive)
13,SNX2 isoform 2 (UniProt O60749),0.484 (inactive)
14,SREBF1 isoform 4 (UniProt P36956),0.063 (inactive)
15,STK38L (UniProt Q9Y2H1),-0.074 (inactive)
16,SRSF6 (UniProt Q13247),0.248 (inactive)
17,TBP (UniProt P20226),0.163 (inactive)
18,STK11IP (UniProt Q8N1F8),0.118 (inactive)

# Compound: CCCS(=O)(=O)Nc1ccc(F)c(C(=O)c2c[nH]c3ncc(-c4ccc(Cl)cc4)cc23)c1F [vemurafenib]
# Test: as above
# In short: as §1
row,Target,log2 fold change
1,SMPD4 isoform 2 (UniProt Q9NXE4),-0.301 (inactive)
2,SLC8B1 (UniProt Q6J4K2),-0.075 (inactive)
3,SMDT1 (UniProt Q9H4I9),0.037 (inactive)
4,SYK (UniProt P43405),-0.097 (inactive)
5,SLC35B1 isoform 2 (UniProt P78383),0.267 (inactive)
6,SSB (UniProt E7ERC4),0.264 (inactive)
7,SLC44A2 isoform 2 (UniProt Q8IWA5),0.038 (inactive)
8,TEX30 (UniProt Q5JUR7),0.138 (inactive)
9,TCOF1 isoform 6 (UniProt Q13428),0.146 (inactive)
10,SMARCB1 (UniProt Q12824),0.065 (inactive)
11,SLC35B4 (UniProt Q969S0),0.062 (inactive)
12,SYNE1 (UniProt Q8NF91),-0.045 (inactive)
13,SPIRE1 (UniProt Q08AE8),-0.011 (inactive)
14,TATDN2 (UniProt Q93075),0.168 (inactive)
15,TC2N (UniProt Q8N9U0),0.063 (inactive)
16,SUPT5H isoform 2 (UniProt O00267),0.232 (inactive)
17,SLC46A1 (UniProt Q96NT5),0.056 (inactive)
18,SNX2 isoform 2 (UniProt O60749),-0.026 (inactive)
19,STK38L (UniProt Q9Y2H1),-0.038 (inactive)
20,SRSF6 (UniProt Q13247),-0.024 (inactive)
21,SSBP4 (UniProt U3KPY3),-0.095 (inactive)
22,TM7SF2 (UniProt O76062),0.252 (inactive)
23,SPAG9 isoform 4 (UniProt O60271),0.174 (inactive)
24,TBP (UniProt P20226),0.02 (inactive)
25,STK11IP (UniProt Q8N1F8),-0.159 (inactive)
